Assay results: PubChem BioAssay (NCATS)
Inconclusive results are not listed. Calls of active or inactive are those of the source. Unless noted, how the calls were made is not given here.

Experiments:
[1] = qHTS profiling for inhibitors of Plasmodium falciparum (3D7) proliferation (AID 743322);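 further: infected erythrocytes exposed to compound for 72 h before lysis; 100% = DMSO vehicle wells and 0% = 0.29 µM artemisinin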; conditions: P. falciparum 3D7 proliferation; at 28.7 µM (top of the series) unless noted
Procedure, shortened: (§1)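 Erythrocytes infected with P. falciparum (0.3% parasitemia, 2.5% hematocrit) incubated with compounds 72 h at 37 C, 5% CO2. Lysis with saponin/Triton buffer containing SYBR Green I, overnight at room temperature in the dark; DNA fluorescence (485/535 nm) normalised to 0.29 uM artemisinin and DMSO.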

[2] = qHTS profiling for inhibitors of Plasmodium falciparum (DD2) proliferation (AID 743323); conditions: lower = more inhibition; at 28.7 µM (top of the series) unless noted
Procedure, shortened: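 Parasite proliferation measured via DNA-dye fluorescence, as uninfected erythrocytes lack DNA. Cultures at 0.3% parasitemia and 2.5% hematocrit incubated 72 h with compound; signal scaled between vehicle and 0.29 uM artemisinin wells.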

[3] = qHTS profiling for inhibitors of Plasmodium falciparum (HB3) proliferation (AID 743324; active means well fitted curve in the direction sought with a large enough effect; an effect the other way counts as inactive or inconclusive;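 further: 100% = DMSO vehicle wells and 0% = artemisinin-treated control wells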); conditions: Plasmodium falciparum HB3 blood-stage proliferation; at 28.7 µM (top of the series) unless noted
Procedure, shortened: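 P. falciparum HB3 grown in erythrocytes (0.3% parasitemia, 2.5% hematocrit final) with compound for 72 h at 37 C, 5% CO2. Parasite DNA detected by SYBR Green after saponin/triton lysis overnight; normalized to 0.29 uM artemisinin and DMSO.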

[4] = qHTS profiling of the MIPE4 collection as inhibitors of Plasmodium falciparum (DD2) proliferation (AID 743345); conditions: P. falciparum Dd2 in erythrocytes, SYBR Green DNA, 72 h; at 28.5 µM (top of the series) unless noted
Procedure, shortened: as §1

[5] = qHTS profiling of the MIPE4 collection as inhibitors of Plasmodium falciparum (DD2) proliferation (Rep 2) (AID 743346); conditions: P. falciparum Dd2 in erythrocytes, SYBR Green DNA, 72 h; at 28.5 µM (top of the series) unless noted
Procedure, shortened: as §1

[6] = qHTS profiling of the MIPE4 collection as inhibitors of Plasmodium falciparum (HB3) proliferation (AID 743347);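 further: plate controls were DMSO vehicle wells for no effect and artemisinin wells for full effect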; conditions: P. falciparum HB3 in erythrocytes, SYBR Green DNA, 72 h; at 28.5 µM (top of the series) unless noted
Procedure, shortened: as §1

[7] = High-throughput drug toxicity screening in the BPDCN cell line Gen2.2 (AID 1224824); conditions: Gen2.2 BPDCN cells; at 45.8 µM (top of the series) unless noted;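 further: cells exposed to compounds for 48 h before reading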
Procedure, shortened: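 Gen2.2 cells, 500 per well in phenol red-free RPMI with 10% FBS, exposed to compounds 48 h at 37 C, 5% CO2; viability by CellTiter-Glo luminescence. Percent activity scaled to DMSO (100%) and 9.2 uM bortezomib final (0%).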

[8] = High-throughput drug toxicity screening in the BPDCN cell line Cal-1 (AID 1224825); conditions: Cal-1 BPDCN cell viability, qHTS; at 45.8 µM (top of the series) unless noted
Procedure, shortened: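 Exponentially growing Cal-1 cells, 500 per well in phenol red-free RPMI with 10% FBS, were exposed to compounds for 48 h at 37 °C, 5% CO2. Viability was read by CellTiter-Glo luminescence and normalised to DMSO (100%) and 9.2 uM bortezomib (0%).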

[9] = qHTS assay for measurement of the activity of small molecule inhibitors on Zika virus induced Caspase-3 activity in human iPSC derived neural progenitor cells (hNPCs) (AID 1224857; active means well fitted curve in the direction sought with a large enough effect; an effect the other way counts as inactive or inconclusive; further: nearly all actives have a fitted effect of over 65% in size; further: potency means the concentration at half of the fitted maximal effect)
Procedure, shortened: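 Human iPSC-derived neural progenitor cells pretreated 1 hr with compounds, then infected with Zika virus (2 FFU/cell) for 6 hours at 37 C. Caspase-3/7 measured by Caspase-Glo luminescence; % inhibition calculated from induction scaled to uninfected (0%) and infected (100%) wells.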

[10] = qHTS assay for measurement of the activity of small molecule inhibitors on Zika virus induced Caspase-3 activity in human astrocytoma cells (AID 1224859; active means well fitted curve in the direction sought with a large enough effect; an effect the other way counts as inactive or inconclusive;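 further: plate controls were ZIKV-infected untreated cells for no effect and uninfected cells for full effect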)
Procedure, shortened: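 SNB-19 astrocytoma cells, 250/well, pretreated 1 h with compounds, then Zika virus at 2 FFU/cell for 6 h at 37 C; Caspase-Glo 3/7 luminescence after 30 min; percent inhibition normalised to uninfected and infected controls.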

[11] = qHTS profiling of the MIPE4 collection as inhibitors of Plasmodium falciparum (3D7) proliferation (AID 743344);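 further: scaled between DMSO vehicle wells and 0.29 µM artemisinin as full inhibition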; conditions: P. falciparum 3D7 in erythrocytes, SYBR Green DNA fluorescence, 72 h; at 28.5 µM (top of the series) unless noted
Procedure, shortened: as §1

[12] = qHTS Assay for Identifying Gametocytocidal Compounds (AID 743244; active means well fitted curve in the direction sought with a large enough effect; an effect the other way counts as inactive or inconclusive;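 further: on the % scale 0 is the no-effect control and ±100 the full control effect; actives lower the fluorescent signal which means gametocytes are killed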); conditions: P. falciparum 3D7 stage III-V gametocytes, alamarBlue, 72 h; max response: stronger effect = lower value
Procedure, shortened: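 Stage III-V P. falciparum 3D7 gametocytes, 20,000 per well, were exposed to compounds for 72 h at 37C, 5% CO2. AlamarBlue was then added for 24 h and viability was read as fluorescence at Ex 525/Em 598 nm.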

Structure (SMILES)	remaining parasite growth % (stronger effect = lower value) [1]	activity, percent of control [2]	remaining proliferation (% of control), lower = more inhibition [3]	parasite growth remaining, % of DMSO control (lower = more inhibition) [4] [%]	parasite growth, % of control (lower = inhibition) [5] [%]	growth, % of control [6] [%]	cell viability, % of control (lower = more cytotoxic) [7] [%]	viability (% of control) [8] [%]	Potency [9]	Potency [10]	parasite growth, % of DMSO control [11] [%]	max response [12]
COc1ccc2nc3cc(Cl)ccc3c(Nc3cc(CN4CCCC4)c(O)c(CN4CCCC4)c3)c2n1	-1.29%	-0.214%	-0.744%	6.47	7.91	13.2	21.4	8.39	inactive	inactive		
CCC(=O)NCC[C@@H]1CCc2ccc3c(c21)CCO3				89.9	71.2		184	117	inactive	inactive	98.2	
N#CC(c1ccc(Cl)cc1)c1c(Cl)cc(-n2ncc(=O)[nH]c2=O)cc1Cl (stereo unspecified)				10.7	10.2	7.09	69.2	12.7	inactive	inactive	19.5	-5.57% (inactive)
CC(C)C[C@@H](C(=O)N[C@H](C(=O)OC1CCCC1)c1ccccc1)[C@H](O)C(=O)NO	3.5%	9.3%	11%	21.7	29		6.81	8.67	inactive	inactive	15.1	
COc1cc([C@@H]2c3cc4c(cc3[C@@H](O[C@@H]3O[C@@H]5CO[C@@H](C)O[C@@H]5[C@H](O)[C@@H]3O)[C@H]3COC(=O)[C@H]23)OCO4)cc(OC)c1O	51.5% [at 9.63 µM]	47.3% [at 9.63 µM]	11.4% [at 9.63 µM]	11	140	4.48	57.1	8.03	inactive	inactive		
CO[C@@H]1C(N(C)C(=O)c2ccccc2)C[C@H]2O[C@]1(C)n1c3ccccc3c3c4c(c5c6ccccc6n2c5c31)C(=O)NC4=O (stereo partly specified)	110%	103%	120%	8.87	122	28.7	247	28.3	inactive	inactive	17.5	
CC(C)CNc1ccnc(NCc2csc(-c3ccccc3)n2)n1	3.03%	6.76%	-0.95%	31.7	25		74.3	5.31	inactive	inactive	7.23	
CCCCCCCCCCCCCCCC(=O)O[C@H]1[C@@H](O)[C@@H](O)[C@@H]([C@H](NC(=O)[C@@H]2C[C@@H](CCC)CN2C)[C@H](C)Cl)O[C@@H]1SC				11	20.4		218	94.5	inactive	inactive	31.4	
O=C(Nc1cccc2c(=O)cc(-c3nn[nH]n3)oc12)c1ccc(OCCCCc2ccccc2)cc1				31.5	15.1	7.59	51.3	26.2	inactive	inactive	8.12	38.4% (inactive)
C[C@@H](O[C@H]1OCCN(Cc2n[nH]c(=O)[nH]2)[C@@H]1c1ccc(F)cc1)c1cc(C(F)(F)F)cc(C(F)(F)F)c1	16.5%	26.1%	9.06%	52.9	66.5	34.2	39.1	16.1	8.33 µM (active)	inactive	26.5	
Cc1ccc(NC(=O)c2ccc(CN3CCN(C)CC3)cc2)cc1Nc1nc(-c2cccnc2)cs1	0.463%	5.7%	4.39%	12	12.5	4.3	14.8	6.7	inactive	inactive	9.29	
CN1CC(=O)NC1=NC(=O)Nc1cccc(Cl)c1				83.9	23.4		3.29	31.9	inactive	inactive	78.1	
CS(=O)(=O)c1ccc(C2=C(c3ccccc3)C(=O)OC2)cc1				83.1	70.8	58.5	123	109	inactive	inactive	94.3	3.44% (inactive)
O=C1NC(=O)C(c2cnc3ccccn23)=C1c1cn2c3c(cccc13)CN(C(=O)N1CCOCC1)CC2	49.3%	63.3%	10.8%		59.2	54.5	36.5	24.4	inactive	inactive	22.1	
CCN(CC)CCCCNc1nc2cc(Cl)c(Cl)cc2nc1-c1ccc(-c2cccs2)s1	0.96%	1.46%	4.08%	10.5	19.1	5.94	5.29	4.45	inactive	inactive	9.66	
CSc1cccc(Nc2ncc3cc(-c4c(Cl)cccc4Cl)c(=O)n(C)c3n2)c1				13.9	9.88		288	34.2	inactive	inactive	5.72	
C[C@]12C=CC(=O)C=C1CC[C@@H]1[C@@H]2[C@@H](O)C[C@@]2(C)[C@@H]1CC[C@]2(O)C(=O)CO				100	86.4		87.5	14.3	inactive	inactive	84.7	
CC(=O)Nc1cccc(-n2c(=O)n(C3CC3)c(=O)c3c(Nc4ccc(I)cc4F)n(C)c(=O)c(C)c32)c1	-2.85%	-0.291%	-0.298%	6.3	9.44	2.56	11.2	7.97	inactive	inactive	5.62	
NS(=O)(=O)c1cc(Cl)c(Cl)c(S(N)(=O)=O)c1				58.8	88.2	98.5	166	125	inactive	inactive	101	-4.73% (inactive)
